Laboratory results: the supplement of paper PMC3342239
Counter-ions that a name gives are not always drawn.

Test system: Saccharomyces cerevisiae
Test: fraction of cells in G1 phase (DNA content, flow cytometry); higher = more cells with unreplicated DNA (G1 delay)
Conditions: temperature: 30 C; YPD; JTY2953 pdr5 snq2 (sensitized); drug added to: cultures diluted from stationary phase; 6-7 h
Protocol: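 S. cerevisiae cultures in YPD at 30°C were treated with each drug of the Enzo FDA-approved library at 20 µg/ml (final µM given per drug). Cells were fixed after 6–7 h (S1) or 6 h (S2), or after 4.33 h for BY4741 (S3), then stained with SYTOX Green. %G1 is the Dean-Jett-Fox G1 peak area divided by the G1+G2/M peak areas, written as a fraction and averaged over at least two independent experiments. DMSO reference: mean ~0.49; >0.60 is called High G1 and <0.3876 Low G1. Scale: lower means mitotic delay.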

Compound	fraction of cells in G1 phase
CC(C)CC(N(C)C)C1(c2ccc(Cl)cc2)CCC1 (stereo not given) [Sibutramine HCl] (71.4652 µM)	0.516
CN1C[C@H](C(=O)N[C@]2(C)O[C@@]3(O)[C@@H]4CCCN4C(=O)[C@H](Cc4ccccc4)N3C2=O)C=C2c3cccc4[nH]cc(c34)C[C@H]21 [Ergotamine D-tartrate] (34.3833 µM)	0.499
O=C([O-])Cc1ccccc1.[Na+] [Sodium phenylacetate] (126.475 µM)	0.487
CC(C)(C)NCC(O)c1cc(Cl)c(N)c(Cl)c1 (stereo not given) [Clenbuterol] (72.1511 µM)	0.498
CC(N)C(O)c1ccccc1 (stereo not given) [Phenylpropanolamine] (132.266 µM)	0.466
NCCCNCCSP(=O)(O)O [Amifostine] (93.3599 µM)	0.512
CNC(=O)Oc1ccc2c(c1)[C@]1(C)CCN(C)[C@@H]1N2C [Physostigmine sulfate] (72.6339 µM)	0.472
CC(NC(C)(C)C)C(=O)c1cccc(Cl)c1 (stereo not given) [Amfebutamone] (83.4211 µM)	0.502
CCC1(c2ccc(N)cc2)CCC(=O)NC1=O (racemic) [Dl-aminoglutethimide] (86.1012 µM)	0.476
CC(C)[C@@]1(NC(=O)[C@@H]2C[C@@H]3c4cccc5[nH]cc(c45)C[C@H]3N(C)C2)O[C@@]2(O)[C@@H]3CCCN3C(=O)[C@H](Cc3ccccc3)N2C1=O [Dihydroergocristine mesylate] (32.6932 µM)	0.465
CC(C)C[C@H]1C(=O)N2CCC[C@H]2[C@]2(O)O[C@](NC(=O)[C@@H]3C=C4c5cccc6[nH]c(Br)c(c56)C[C@H]4N(C)C3)(C(C)C)C(=O)N12 [Bromocriptine mesylate] (30.5525 µM)	0.529
O=C1CC[C@@]2(O)[C@H]3Cc4ccc(O)c5c4[C@@]2(CCN3CC2CC2)[C@H]1O5 [Naltrexone HCl] (58.5805 µM)	0.509
Oc1ccc2c3c1O[C@H]1c4oc5ccccc5c4C[C@@]4(O)[C@@H](C2)N(CC2CC2)CC[C@]314 [Naltriben methanesulfonate hydrate] (39.093 µM)	0.45
O=c1[nH]c2ccccc2n1CCCN1CCC(n2c(=O)[nH]c3cc(Cl)ccc32)CC1 [Domperidone] (46.957 µM)	0.505
CN1C[C@H](C(=O)N[C@]2(C)O[C@@]3(O)[C@@H]4CCCN4C(=O)[C@H](Cc4ccccc4)N3C2=O)C[C@@H]2c3cccc4[nH]cc(c34)C[C@H]21 [Dihydroergotamine mesylate] (34.2646 µM)	0.527
O=C1CCCN1CC#CCN1CCCC1 [Oxotremorine sesquifumarate] (96.9509 µM)	0.542
CN1[C@@H]2C[C@@H](OC(=O)[C@H](CO)c3ccccc3)C[C@H]1[C@@H]1O[C@@H]12 [Scopolamine HBr] (65.928 µM)	0.464
C=CCN1C[C@H](C(=O)N(CCCN(C)C)C(=O)NCC)C[C@@H]2c3cccc4[nH]cc(c34)C[C@H]21 [Cabergoline] (44.2853 µM)	0.496
CO[C@]12C[C@@H](COC(=O)c3cncc(Br)c3)CN(C)[C@@H]1Cc1cn(C)c3cccc2c13 [Nicergoline] (41.2884 µM)	0.481
CCCN1C[C@H](CSC)C[C@@H]2c3cccc4[nH]cc(c34)C[C@H]21 [Pergolide mesylate] (63.5937 µM)	0.489

Compound	fraction of cells in G1 phase
C[C@@H]1CN([C@H]2CC[C@](C#N)(c3ccc(F)cc3)CC2)CC[C@]1(C(=O)O)c1ccccc1 [Levocabastine HCl] (47.5588 µM)	0.468
CCN(C)C(=O)Oc1cccc([C@H](C)N(C)C)c1 [Rivastigmine] (79.8902 µM)	0.504
CC(C)NCC(O)c1ccc(N)c(C#N)c1 (stereo not given) [Cimaterol] (91.2039 µM)	0.493
CC(C)c1cccc(C(C)C)c1O [Propofol] (112.185 µM)	0.511
C=CCN1CC[C@]23c4c5ccc(O)c4O[C@H]2/C(=N/N=C2\CC[C@@]4(O)[C@H]6Cc7ccc(O)c8c7[C@@]4(CCN6CC=C)[C@H]2O8)CC[C@@]3(O)[C@H]1C5 [Naloxonazine 2HCl] (30.7323 µM)	0.456
C[C@@H]1O[C@@H](O[C@H]2C[C@@H](O)[C@]3(CO)[C@H]4[C@H](O)C[C@]5(C)[C@@H](C6=CC(=O)OC6)CC[C@]5(O)[C@@H]4CC[C@]3(O)C2)[C@H](O)[C@H](O)[C@H]1O [Ouabain] (27.4424 µM)	0.521
Oc1ccc2c3c1O[C@H]1[C@@H](O)CC[C@@]4(O)[C@@H](C2)N(CC2CCC2)CC[C@]314 [Nalbuphine HCl] (55.9513 µM)	0.469
COc1ccc2c(c1)[nH]c1c(C)nccc12 [Harmine] (94.227 µM)	0.474
C=CCN1CC[C@]23CCCC[C@H]2[C@H]1Cc1ccc(O)cc13 [Levallorphan tartrate] (70.5673 µM)	0.476
O=C(CCCN1CCC2(CC1)C(=O)NCN2c1ccccc1)c1ccc(F)cc1 [Spiperone] (50.5713 µM)	0.484
O=C1C[C@@H]2OCC=C3CN4CC[C@]56c7ccccc7N1[C@H]5[C@H]2[C@H]3C[C@H]46 [Strychnine HCl] (59.8047 µM)	0.497
CC(O)(CS(=O)(=O)c1ccc(F)cc1)C(=O)Nc1ccc(C#N)c(C(F)(F)F)c1 (stereo not given) [Bicalutamide] (46.4705 µM)	0.493
CN(C)C(=O)Oc1cccc([N+](C)(C)C)c1 [Neostigmine Br] (89.5666 µM)	0.485
N[C@@H](Cc1ccc(N(CCCl)CCCl)cc1)C(=O)O [Melphalan] (65.5294 µM)	0.45
Cc1c(N)nc(C(CC(N)=O)NCC(N)C(N)=O)nc1C(=O)NC(C(=O)NC(C)C(O)C(C)C(=O)NC(C(=O)NCCc1nc(-c2nc(C(=O)NCCC[S+](C)C)cs2)cs1)C(C)O)C(O[C@@H]1O[C@@H](CO)[C@@H](O)[C@H](O)[C@@H]1O[C@H]1O[C@H](CO)[C@@H](O)[C@H](OC(N)=O)[C@@H]1O)c1cnc[nH]1 (stereo not given in full) [Bleomycin sulfate] (14.1285 µM)	0.924
C=C1C[C@@H]2[C@H](CC[C@]3(C)C(=O)CC[C@@H]23)[C@@]2(C)C=CC(=O)C=C12 [Exemestane] (67.4764 µM)	0.567
Oc1ccc2c3c1O[C@H]1c4[nH]c5ccccc5c4C[C@@]4(O)[C@@H](C2)N(CC2CC2)CC[C@]314 [Naltrindole HCl] (48.2499 µM)	0.504
CC(C)(C)NCC(O)c1ccccc1Cl (stereo not given) [Tulobuterol] (87.8208 µM)	0.493
CC[C@@H](CO)NC(=O)[C@@H]1C=C2c3cccc4c3c(cn4C)C[C@H]2N(C)C1 [Methysergide] (56.5822 µM)	0.48
CC(=O)O[C@H]1C[C@@H]2CC[C@@H]3[C@H](CCC4(C)[C@H]3C[C@H]([N+]3(C)CCCCC3)[C@@H]4OC(C)=O)C2(C)C[C@@H]1[N+]1(C)CCCCC1 (stereo not given in full) [Pancuronium Br] (34.9114 µM)	0.487
